# Cycloheximide cs – Cycloheximide Counterscreen for Small Molecule Inhibitors of Shiga Toxin | max response, % | 300,000 compounds, 12% hits | cell reporter, cycloheximide protein synthesis inhibition counterscreen; in the data active = max response mostly above about 13%, no sharp cut-off; inactive = mostly below about 14%; also: read at 38.3 µM for the half of the compounds with a filed dose
# Giardia FBPA inh – qHTS Assay for Inhibitors of Fructose-1,6-bisphosphate Aldolase from Giardia Lamblia; purified Giardia FBPA; Potency, µM (doses to about 59.6 µM), actives largely listed as inhibitors; 290,000 compounds, 0.71% hits; also: nearly all actives have a fitted effect of over 55% in size
# Target sequence (A8B2U2 whole entry, looked up): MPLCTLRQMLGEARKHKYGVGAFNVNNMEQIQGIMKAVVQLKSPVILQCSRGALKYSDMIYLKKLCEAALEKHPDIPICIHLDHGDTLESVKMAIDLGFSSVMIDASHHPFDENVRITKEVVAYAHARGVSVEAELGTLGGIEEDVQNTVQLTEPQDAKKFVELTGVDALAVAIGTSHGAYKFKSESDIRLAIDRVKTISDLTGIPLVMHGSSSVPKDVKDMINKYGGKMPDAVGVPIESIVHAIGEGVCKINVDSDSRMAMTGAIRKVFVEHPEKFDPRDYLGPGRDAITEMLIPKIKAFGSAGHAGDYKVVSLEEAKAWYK
#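 Giardia FBPA (40 nM reagent) was preincubated 10 min at RT with compound (up to 57.5 uM final), then substrate plus GAPDH/TPI/NAD/arsenate coupling system with diaphorase/resazurin was added; resorufin fluorescence (525/598 nm) was read after 20 min.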
# Sm TGR block – qHTS Assay for the Inhibitors of Schistosoma Mansoni Peroxiredoxins | purified TGR, DTNB reduction, TNB absorbance 405 nm | Schistosoma mansoni thioredoxin glutathione reductase (TGR), Q962Y6 | Potency, µM (doses to about 114 µM), most hits filed as inhibitors | 360,000 compounds, 3% hits; also: nearly all actives have a fitted effect of over 60% in size
#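 TGR 20 nM + NADPH 100 uM (dispensed conc.), cpd preinc 15 min RT; start with NADPH (500 uM addition) then DTNB (15 mM addition). Kinetic TNB absorbance, 405 nm filter. Four-parameter Hill fit across titration.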
# Tb PYK inh – qHTS of Trypanosoma Brucei Inhibitors | pyruvate kinase (Trypanosoma brucei), Q57TT1 | TbPYK enzyme, Kinase-Glo Plus ATP luminescence, 45 min | Potency, µM (doses to about 76.8 µM), actives largely listed as inhibitors | 410,000 compounds, 0.12% hits | AID 624173, 2012; also: nearly all actives have a fitted effect of over 50% in size
#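 Assay buffer: 50 mM TEA pH 7.2, 100 mM KCl, 10 mM MgCl2, 0.05% BSA, 0.01% Tween-20. Pyruvate kinase from T. brucei plus substrate met compound, then ADP (130 uM final). Luminescence was read post 45 min RT.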
# Shiga toxin inh – A qHTS for Small Molecule Inhibitors of Shiga Toxin | Vero cells, Shiga toxin protein synthesis inhibition reporter | inhibition, % at 38.7 µM | 290,000 compounds, 9.2% hits; in the data active = inhibition mostly above about 28%, no sharp cut-off; inactive = mostly below about 43%
# LmPK inh – qHTS Assay for Inhibitors of Leishmania Mexicana Pyruvate Kinase (LmPK); Potency, µM (series often up to 57.5 µM), most hits filed as inhibitors; Q27686; purified LmPK, Kinase-Glo ATP luminescence, 1 h; 290,000 compounds, 0.37% hits
#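 Purified LmPK (0.1 nM) converted ADP (0.1 mM) to ATP with PEP (0.5 mM) in imidazole buffer pH 7.2 with KCl and MgCl2, 1 h at room temperature. ATP was read by Kinase-Glo luminescence; data normalized to uninhibited and no-enzyme controls.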
# Numbers stand for hits; . = inactive; ? = inconclusive; / = no result shown; [ ] = dose if it differs, or a comment. The sample as a whole holds a higher share of hits than the screen did. Unless noted, calls follow the shape of the dose curve; as a rule, active = well fitted curve in the direction sought with a large enough effect; inconclusive = small, poorly fitted or top-dose-only effect, or another doubt; inactive = no such curve, though single readings can be large; an effect the other way counts as inactive or inconclusive.
SMILES,Cycloheximide cs,Giardia FBPA inh,Sm TGR block,Tb PYK inh,Shiga toxin inh,LmPK inh
O=C(CCC(=O)N1CCN(c2cccc(Cl)c2)CC1)c1cccs1,/,/,.,.,/,/
COc1ccc(OC(C)C(=O)NCc2nc(-c3ccc(Cl)cc3)no2)cc1 (stereo not drawn),/,/,.,.,/,/
COc1ccccc1C(=O)Nc1cccc(C(=O)OCc2cc(=O)n3ccsc3n2)c1,/,/,.,.,/,/
Cc1ccc(-n2c(C)cc(/C=C3/C(=O)NC(=O)N(Cc4ccco4)C3=O)c2C)cc1,.,.,.,.,.,.
O=C(O)[C@H]1CN(C/C=C/P(=O)(O)O)CCN1,/,.,/,.,/,/
CCC(C)NC(=O)c1sc2nc3n(c(=O)c2c1C)CCC3 (stereo not drawn),/,/,.,.,/,/
O=C(O)c1ccc2c3c(ncnc13)-c1ccccc1C2=O,.,?,50µM,.,.,.
Cc1ccc(C2C(C(=O)c3cccs3)=C(O)C(=O)N2CCN2CCOCC2)o1 (stereo not drawn),24,?,20µM,.,50,.
COC(=O)c1ccc(OCCOc2ccccc2C)cc1,12.1,.,.,.,.,.
O=C(NNC(=S)NC1CCCCC1)c1sc2ccccc2c1Cl,10,.,.,.,.,.
COCc1cc(=O)n2[nH]c(C(C)(C)C)cc2n1,.,?,.,.,.,.
CC(=O)C1=C(O)C(=O)N(CCc2ccccc2)C1c1ccccc1[N+](=O)[O-] (stereo not drawn),.,.,.,.,.,.
Cc1cccc(NC(=S)NC(=O)c2ccc(-c3ccccc3)cc2)n1,26,.,.,.,37,.
C=CCOc1cccc(/C=C2\C(=O)N(Cc3ccc(C)cc3)C(C)=C2C(=O)OC)c1,.,.,.,.,.,.
O=c1c(-c2cccc(F)c2)nc2cncnc2n1Cc1ccccc1Cl,/,.,/,/,/,/
Cc1ccc(NC(=O)CN2C(=O)CC(c3ccc(C)c(C)c3)=Nc3ccccc32)cc1,/,/,.,.,/,/
Cc1ccc2c(c1)-c1onc(C(=O)N3CCN(c4ccc(Cl)cc4)CC3)c1CO2,/,/,.,.,/,/
COc1ccc(NC(=O)C=C(C)C)cc1Cl,29,.,.,.,102,16µM
CC(=O)Nc1ccccc1O,.,.,.,.,.,.
Cc1ccc(C(=O)COC(=O)c2ccco2)cc1C,49.3,/,.,.,88.4,.
Cc1ccc(NC(=O)Nc2ccc3c(c2)OCO3)nc1,21.5,.,.,.,80.3,.
CC(C)(C)c1ccc(-c2cc(-c3ccccc3O)[nH]n2)cc1,27.1,.,.,.,58.9,.
CN1CCN(c2nc(-c3ccccc3O)nc3ccccc23)CC1,.,.,.,.,.,.
Cc1ccc(CNC(=O)CSCc2cccc(F)c2)cc1,45.9,.,.,.,.,.[11.5 µM]
C#CCN1C(=O)S/C(=C\c2ccc(-c3ccc(C(=O)O)cc3C)o2)C1=O,39,.,?,.,42,.
SMILES,Cycloheximide cs,Giardia FBPA inh,Sm TGR block,Tb PYK inh,Shiga toxin inh,LmPK inh
N#C/C(=C\c1ccncc1)c1nc2ccccc2[nH]1,31.7,.,.,.,106.2,.
Cc1ccc(NC(=S)N2CCCCCC2)c(C)c1,18.2,.,.,.,.,.
Cc1nn(CC(=O)Nc2ccc(C(C)C)cc2)c(=O)c2c(C)n(-c3ccc(Cl)cc3)nc12,/,/,.,.,/,/
Cn1c(Cl)c(/C=N/OC(=O)c2ccccc2Cl)c2ccccc21,14,.,.,.,.,.
CCOc1ccc(C(=O)Cn2cnc3ccccc3c2=O)cc1,57,.,.,.,117,.
Cc1ccc(CCNC(=O)c2sc3nc4n(c(=O)c3c2C)CCCC4)cc1,/,/,.,.,/,/
OCC#CCSc1nnc(-c2ccc(Br)cc2)o1,33,.,.,.,.,.
Cc1cc(/C=C2/C(=O)NN(c3ccccc3)C2=O)c(C)n1-c1cccc(O)c1,57.4,.,.,.,59.7,.
COc1ccc(NC(=O)C(OC(=O)c2ccc([N+](=O)[O-])o2)c2ccccc2)cc1Cl (stereo not drawn),20,.,.,.,.,.
CC(=O)N(Cc1c(C)nn(-c2ccccc2)c1Cl)c1ccc(Cl)cc1,.,.,.,.,.,.
O=C(Nc1ccc(F)cc1)NC1CCCCCCC1,61,.,.,.,108,.
Cc1ccc(/C=C/C(=O)NCCc2c[nH]c3ccccc23)o1,.,.,14µM,.,.,.
CCOc1ccc(NC(=O)NCCn2nnc3cc(S(=O)(=O)N(C)C)ccc32)cc1,/,/,.,.,/,/
Cn1c(SCC(=O)c2ccccc2)ncc(C(=O)Nc2ccccc2)c1=O,/,/,.,.,/,/
COc1ccc(Cl)cc1C(=O)C1CCCN(Cc2cnc(C)s2)C1 (stereo not drawn),17.4,.,.,.,52.8,.
CC(C)OCCCN1CN(S(=O)(=O)c2cccc(Cl)c2)c2nc3ccccc3nc21,22,.,.,.,38,.
CC(=O)n1nc(-c2ccccc2)nc1NCc1cccs1,25.4,.,.,.,.,.
Nc1cc(Cl)nc(N/N=C/c2ccc([N+](=O)[O-])cc2)n1,.,.,.,.,.,.
CC(C)C[C@@H](CC(=O)N[C@H](CC(=O)N[C@@H]1CCCC[C@H]1C(=O)N[C@H](CC(=O)N[C@@H](CCC(=O)O)CC(=O)O)Cc1c[nH]c2ccccc12)C(C)C)NC(=O)[C@@H]1CCCC[C@H]1N,/,.,/,/,/,/
COc1ccc(Cl)cc1NC(=O)CN(C)C(=O)c1cn2ccccc2n1,/,/,.,.,/,/
CCOC(=O)C1CCCN(C(=O)CC(C)c2ccccc2)C1 (stereo not drawn),101,.,.,.,169,.
CCOC(=O)c1ccc(NC(=O)c2oc3c(c2C)-c2nn(Cc4ccccc4Cl)cc2CC3)cc1,/,/,.,.,/,/
CCOC(=O)C(NC(=O)c1ccccc1)=C(C)C,.,.,.,.,.,.
CC(=O)Nc1ccc(NC(=O)c2ccc3c(c2)CCN3S(C)(=O)=O)cc1,.,.,.,.,.,.
O=C(CCCCn1c(=O)c2ccccc2n(CC(=O)Nc2ccc(F)cc2F)c1=O)NCCc1ccccc1,/,/,.,.,/,/
Cc1ccc(-c2cnn(-c3cccc(C(F)(F)F)c3)c2N)cc1,40.5,.,.,.,89.4,.
COc1cc(N/C(=N/S(=O)(=O)c2ccccc2)c2ccccc2)ncn1,45.7,.,.,.,67.7,.
Cc1cc(-c2ccccc2)nc(N/N=C/c2ccccc2)n1,32.3,.,.,.,55.1,.
COc1ccc(CNC(=O)CCc2nc(-c3ccc(C)cc3)no2)c(OC)c1,/,/,.,.,/,/

# From PubChem
